# VP16 counter: VP16 counterscreen qHTS for inhibitors of ROR gamma transcriptional activity | Drosophila S2 Gal4-VP16 UAS-luciferase, luminescence, 20 h | Potency, µM (series often up to 53.6 µM), for inactives: at the highest dose activity, negative = inhibition, most hits filed as inhibitors | actives 3.5% (n = 310,000);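 also: Gal4-VP16 expression switched on by copper sulfate through the metallothionein promoter; potency is read from the fitted curve at half-maximal effect; nearly all actives have a fitted effect of over 50% in size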
# GALK inhibitor: qHTS Assay for Inhibitors of Human Galactokinase (GALK); actives 0.007% (n = 270,000); P51570; Purified GALK, Kinase-Glo residual ATP luminescence; Potency, µM (doses to about 57.5 µM), for inactives: top-dose activity change, negative = inhibition, most hits filed as inhibitors; also: potency is read from the fitted curve at half-maximal effect
#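 The enzyme phosphorylates galactose (100 uM) using ATP (35 uM); inhibition is detected as higher residual ATP, quantified by bioluminescence after 1 h reaction at room temperature, pH 8.0.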
# rTrxR1 inhibitor: qHTS Assay for Inhibitors of Mammalian Selenoprotein Thioredoxin Reductase 1 (TrxR1): qHTS. AID 588453, 2011. actives 1% (n = 390,000). Potency, µM (doses to about 114 µM), without a hit: at the highest dose activity change, negative = inhibition, most hits filed as inhibitors. recombinant rTrxR1, NADPH fluorescence consumption, selenite substrate. Thioredoxin reductase 1, cytoplasmic (Rattus norvegicus), O89049; also: potency is read from the fitted curve at half-maximal effect; nearly all actives have a fitted effect of over 65% in size
#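 Rat TrxR1 (90 nM in the dispensed reagent) was pre-reduced with 400 uM NADPH for 5 min at room temperature, then incubated with compound for 15 min. After 400 uM selenite was added, NADPH fluorescence (Ex 340/Em 450 nm) was followed for 8 min.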
# Coupling enz: qHTS Assay for Inhibitors of Fructose-1,6-bisphosphate Aldolase from Giardia Lamblia: Coupling assay counterscreen; coupling enzyme system counterscreen, AmpLite Red fluorescence; activity change, negative = inhibition, % at 58.2 µM, hits read low; actives 0.67% (n = 290,000); AID 2472, 2010; in the data active = activity change below about -30%
#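 Coupling enzymes only (glyceraldehyde-3-phosphate) + compound, at 57.5 uM final, 10 min RT; add substrate/coupling/AmpLite Red mix, 20 min RT; fluorescence ex 525/em 598 nm. Actives flag coupling-system interference.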
# RORgamma inh: qHTS for inhibitors of ROR gamma transcriptional activity. Nuclear receptor ROR-gamma (Mus musculus), P51450. Drosophila S2 Gal4-RORgamma UAS-luciferase reporter, 20 h. Potency, µM (doses to about 53.6 µM), for the others: at the top dose activity change, negative = inhibition, actives largely listed as inhibitors. actives 5.4% (n = 310,000). AID 2551, 2010; also: potency is read from the fitted curve at half-maximal effect; nearly all actives have a fitted effect of over 60% in size
# Target sequence (P51450 whole entry, looked up, the tested form may be a part): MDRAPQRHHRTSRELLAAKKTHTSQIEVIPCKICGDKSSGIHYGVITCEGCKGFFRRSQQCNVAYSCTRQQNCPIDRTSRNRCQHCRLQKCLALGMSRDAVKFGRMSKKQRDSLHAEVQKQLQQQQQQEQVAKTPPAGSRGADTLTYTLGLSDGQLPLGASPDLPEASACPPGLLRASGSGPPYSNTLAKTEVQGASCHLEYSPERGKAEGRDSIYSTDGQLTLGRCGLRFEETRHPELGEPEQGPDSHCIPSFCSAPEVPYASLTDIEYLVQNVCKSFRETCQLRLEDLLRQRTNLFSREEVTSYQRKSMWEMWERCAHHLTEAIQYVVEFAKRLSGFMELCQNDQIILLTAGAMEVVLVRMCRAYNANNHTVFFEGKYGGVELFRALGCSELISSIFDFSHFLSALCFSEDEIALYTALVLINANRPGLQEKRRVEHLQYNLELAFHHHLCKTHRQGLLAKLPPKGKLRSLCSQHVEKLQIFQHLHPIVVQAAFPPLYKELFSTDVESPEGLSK
#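 ROR gamma transcriptional activity was tracked as Gal4-UAS luciferase output in stably transfected Drosophila Schneider cells, with compound added 1 hr before 700 uM copper sulfate induction and a 20 hr ambient-temperature incubation.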
# TrxR1 substrate: qHTS Assay for Substrates of Mammalian Selenoprotein Thioredoxin Reductase 1 (TrxR1): qHTS; Thioredoxin reductase 1, cytoplasmic (Rattus norvegicus), O89049; purified TrxR1 substrate turnover, NADPH consumption readout; Potency, µM (top dose mostly 114 µM), for inactives: at the highest dose activity change, negative = substrate turnover; actives 0.01% (n = 390,000); AID 588456, 2011; also: potency is read from the fitted curve at half-maximal effect; nearly all actives have a fitted effect of over 50% in size
#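 Rat TrxR1, dispensed at 90 nM, was prereduced with 400 uM NADPH (final) for 5 min at ~22 deg C, then incubated with compound 15 min before 400 uM selenite. A first-read NADPH fluorescence drop versus no-compound background flagged substrates.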
# * marks the source's active call; other numbers are inactive results; u = inconclusive; x = no result given; ! = not confirmed by another sample; [ ] = another dose, or the depositor's remark. Hits are enriched below; roughly 5.9% of the tested compounds scored in any of these assays. Unless noted, calls follow the shape of the dose curve; as a rule, active = well fitted curve in the direction sought with a large enough effect; inconclusive = small, poorly fitted or top-dose-only effect, or another doubt; inactive = no such curve, though single readings can be large; an effect the other way counts as inactive or inconclusive. % is scaled to controls: 0 for no effect and ±100 for the full control effect.
SMILES,VP16 counter,GALK inhibitor,rTrxR1 inhibitor,Coupling enz,RORgamma inh,TrxR1 substrate
Cn1cc(/C=N/NC(=O)c2ccc(C#N)cc2F)c2ccccc21,u,-2%,7%[57.1 µM],-18,5µM*,0%[57.1 µM]
CSc1cccc(NC(=O)CN2C(=O)c3ccccc3S2(=O)=O)c1,13µM*,2%,39%,-1,-27%,7%
CCn1c(SCC(=O)c2ccc3c(c2)OCCO3)nnc1-c1ccco1,22%,2%,50µM*,-3,93%,1%
O=C(O)c1cc(-c2cc(C(=O)O)c3ccccc3n2)nc2ccccc12,1%,x,x,5,2%,x
O=C(Nc1nccs1)c1cc(-c2ccco2)nc2ccccc12,7%,0%,-7%,2,-27%,14%
Clc1ccc(-n2c(SC/C=C/c3ccccc3)nnc2-c2cccnc2)cc1,u,-3%,8%,5,3%,-2%[57.1 µM]
Cc1cc(-n2cccn2)ccc1CN1CCN(C2CCCC2)C(CCO)C1 (stereo not drawn),-12%,1%,7%,-2,9%,-1%
C/C(=N\NC(=O)Cc1ccc(Cl)cc1)c1ccccc1O,0.32µM*,-2%,0%,2,0.28µM*,-7%
COc1ccc(OC)c(C2Nc3c(Cl)ccc(C(=O)O)c3C3C=CCC32)c1 (stereo not drawn),0%,9%,-71%,26,28%,5%[57.1 µM]
O=C(CSCc1ccccc1)N/N=C/c1cc2c(cc1Br)OCO2,11µM*,1%,11%,2,u,12%
CC(=O)N1c2ccc(S(=O)(=O)N3CCCC3)cc2CC1C(=O)NC(C)C (stereo not drawn),-6%,-4%,6%,x,0%,-8%
CCOc1ccc(C2C(C(=O)c3ccc(C)o3)=C(O)C(=O)N2c2nc(C)c(C(=O)OC)s2)cc1 (stereo not drawn),-26%,14%,u,9,1.1µM*,-10%
COc1ccc(Nc2nc(NN)nc(Nc3ccc(OC)cc3)n2)cc1,u,2%,22%,-6,-36%[1.91 µM],8%[2.29 µM]
Cc1ccc2c(CC(=O)Nc3ccc(S(=O)(=O)Nc4nc(C)cc(C)n4)cc3)coc2c1,x,x,15%,x,x,2%
Cc1c(/C=N/Nc2nc3ccccc3[nH]2)c2ccccc2n1C,u,x,8%[2.29 µM],-4,5µM*,-2%[57.1 µM]
Cc1ccc(C(=O)c2sc(Nc3ccc(F)cc3)c(C#N)c2N)cc1,x,x,22%[11.4 µM],x,x,3%
S=C(NCC1CCCCC1)Nc1cccnc1,16%,-2%,-3%,0,-40%,-2%
Cc1ccc(C(=O)N/N=C\c2ccc(-c3ccc([N+](=O)[O-])cc3)o2)cn1,-2%,0%,4%,1,u,-4%
CC(C)=CC(=O)Nc1ccc2c(c1)OCO2,u,10%,17%,-7,11µM*,6%
COc1ccc(C(=O)NN/C(C)=C/C(=O)c2ccccc2)cc1,5µM*,6%,-2%,-2,6.3µM*,-7%
O=C1CCc2cc(S(=O)(=O)N3CCN(c4cccc(C(F)(F)F)c4)CC3)ccc2N1,-17%,0%,2%,3,-22%,6%
CCOC(=O)c1c(NC(=O)C(C)S(=O)(=O)c2cn(CC)c3ccccc23)sc2c1CCCC2 (stereo not drawn),4%,x,7%[57.1 µM],-9,u,7%[57.1 µM]
CCCn1nnnc1-c1cccc(Cl)c1,0%,-1%,14%,3,9%,11%
O=C(CC(=O)N/N=C/c1c(F)cccc1Cl)NCc1ccccc1,-2%,11%,17%,-39*,10%,4%
CC1COc2ccccc2N1C(=O)c1ccccc1Cl (stereo not drawn),27%,-6%,18%,0,24%,2%
SMILES,VP16 counter,GALK inhibitor,rTrxR1 inhibitor,Coupling enz,RORgamma inh,TrxR1 substrate
Cc1cc(NS(=O)(=O)c2ccc(NC(=O)/C=C/c3ccco3)cc2)nc(C)n1,-24%,-4%,13µM*,9,-1%,-10%
O=C(N/N=C/c1cnc(N2CCCCC2)s1)c1ccc(Cl)cc1,u,6%,11%,0,2.2µM*,-9%
CC(C)(C)OC(=O)[C@H](Cc1ccccc1)NC(=O)c1[nH]cnc1C(=O)Nc1cccc(Cl)c1,4µM*,5%,45%,-3,4.5µM*,-5%
Cc1ccc(CSc2nnc(-c3ccc4c(c3)OCO4)o2)cc1,5%,0%,-13%[57.1 µM],-3,37%,-11%[57.1 µM]
COc1ccc(CC(=O)N[C@@H](CCSC)C(=O)N2CCC3(CC2)NCCc2[nH]cnc23)cc1,20%,-1%,20%,0,2%,7%
CCOC(=O)N1CCN(CCC(=O)c2ccc(OC)cc2)CC1,4%,0%,3.5µM*,-1,8%,5%
C/C(=N\NC(=S)Nc1c(C)cccc1C)c1ccc(O)cc1,u,4%,-4%,-1,8.9µM*,0%
COC(=O)N/N=C/c1cccs1,-7%,-2%,21%,1,-24%,1%
O=C(Nc1nccs1)c1ccc(Cl)s1,-93%,1%,-13%,2,10µM*,-10%
CCn1cc(CNC(=O)c2ccc(OC3CCN(Cc4ccccn4)CC3)cc2)cn1,-3%,-1%,-16%,0,u,0%
Cc1sc2ncnc(SCC(=O)NC(=O)c3cccn3C)c2c1C,-7%,-2%,-5%[57.1 µM],2,4.5µM*,9%[57.1 µM]
O=C(Cc1ccc(F)cc1)Nc1nnc(-c2ccc(F)cc2)o1,1.4µM*,7%,7%,4,u,5%
CC(=O)Oc1ccc(/C=N/NC(=S)Nc2ccccc2)cc1,2.5µM*,0%,-17%,0,2µM*,-11%
CC(NC(=O)CN1C(=O)NC2(CCCCCCC2)C1=O)c1ccccc1 (stereo not drawn),x,x,-1%,x,x,-3%
Cc1cc(NC(=O)COc2cccc3cccnc23)no1,29%,2%,x,-32*,-14%,x
CCN(CC)S(=O)(=O)c1ccc(C(=O)NC(=S)N(CCO)Cc2ccccc2)cc1,3.2µM*,-1%,6%,2,1.1µM*,6%
Cc1ccc(NC(=O)CSC2=C(C#N)C(c3ccc4c(c3)OCO4)C3=C(CCCC3=O)N2)c(C)c1 (stereo not drawn),-22%,1%,28µM*,-1,36%,-4%
Cc1ccc(C(=O)N/N=C\c2ccc(-c3ccc(Cl)cc3)o2)cn1,10µM*,-4%,18%,1,2.5µM*,3%
CC(C)C[C@@H](CN)NC(=O)c1nc[nH]c1C(=O)N[C@@H](Cc1ccccc1)C(=O)CNC[C@H](C)NC(=O)c1nc[nH]c1C(=O)N[C@@H](CC(C)C)C(=O)O,x,x,6%,x,x,4%
O=C1C(Cl)=C(NC2CCCCC2)C(=O)N1c1ccc(Cl)cc1,3%,x,8%,0,45%,3%

# Screening data from PubChem BioAssay.
